Source: PubChem BioAssay (NCATS)
Results filed as inconclusive are left out. A number with no mark means an inactive call. Active and inactive are the calls of the source. The call rests on the fitted dose curve; in most records, active means well fitted curve in the direction sought with a large enough effect; inconclusive means small, poorly fitted or top-dose-only effect, or another doubt; inactive means no such curve, though single readings can be large; an effect the other way counts as inactive or inconclusive.

Tests used:
[1] = target: Retinaldehyde dehydrogenase 3 (Homo sapiens) (UniProt P47895); assay: qHTS for Inhibitors of the Aldehyde Dehydrogenase Family (ALDH1A3) Confirmatory screens (AID 2061311); further: nearly all actives have a fitted effect of over 60% in size; further: potency means the concentration at half of the fitted maximal effect
[2] = target: Aldehyde dehydrogenase, mitochondrial (Homo sapiens) (UniProt P05091); assay: qHTS for Inhibitors of the Aldehyde Dehydrogenase Family (ALDH2) Primary screen (AID 2061308); further: nearly all actives have a fitted effect of over 55% in size; further: potency means the concentration at half of the fitted maximal effect
[3] = target: Aldehyde dehydrogenase 1A1 (Homo sapiens) (UniProt P00352); assay: qHTS for Inhibitors of the Aldehyde Dehydrogenase Family (ALDH1A1) Confirmatory screens (AID 2061316); further: nearly all actives have a fitted effect of over 65% in size; further: potency means the concentration at half of the fitted maximal effect
[4] = target: Retinaldehyde dehydrogenase 3 (Homo sapiens) (UniProt P47895); assay: qHTS for Inhibitors of the Aldehyde Dehydrogenase Family (ALDH1A3) Primary screen (AID 2061315)
[5] = target: Retinal dehydrogenase 2 (Homo sapiens) (UniProt O94788); assay: qHTS for Inhibitors of the Aldehyde Dehydrogenase Family (ALDH1A2) Confirmation screens (AID 2061314); further: nearly all actives have a fitted effect of over 65% in size; further: potency means the concentration at half of the fitted maximal effect

In the case of Cn1ncc2c(C(=O)NCC(F)(F)F)cc(-c3ccccc3F)nc21, the Potency [1] is reported as “inactive”.

For CCOc1cccc(CNC(=O)c2ccc(N3CCCC3)c(NC(=O)NCc3ccccc3)c2)c1, the Potency [1] was “inactive”.

For O=C(CSc1nc(-c2cccs2)nc2cc(=O)[nH]n12)Nc1cccc(C(F)(F)F)c1, the Potency [1] was “inactive”.

With Cc1ccnc(NC(=S)N2CCN(c3cc(Cl)cc(Cl)c3)CC2)c1 the Potency [2] was 2.24 µM (active) and the Potency [3] was 5.65 µM (active).

In the case of CC(=O)N1CCN(c2ccc(N)cc2)CC1, the Potency [2] is reported as “inactive” and the Potency [3] is reported as 25.2 µM (active).

O=C(c1ccccc1O)N(Cc1ccco1)Cc1ccco1 was tested, and the Potency [4] was “inactive”.

For Cc1cc(C)nc(NC(=S)N2CCN(c3ccc4nccn4c3)CC2)c1, the Potency [1] was 10.1 µM (active), the Potency [5] was 14.2 µM (active) and the Potency [4] was “inactive”. The Potency [3] was 7.12 µM (active).

With Cc1ccn2c(Nc3ccc4c(c3)OCO4)c(-c3ccccn3)nc2c1 the Potency [1] was 17.9 µM (active) and the Potency [4] was “inactive”.

For N#Cc1cccc(OC2=NS(=O)(=O)c3ccccc32)c1, the Potency [1] was 12.7 µM (active), the Potency [4] was “inactive” and the Potency [3] was 5.04 µM (active).

O=C1CCCC2=C1C(c1cccnc1Br)N=C(Nc1nc3ccccc3o1)N2 (centres undefined) was tested, and the Potency [1] was 20.1 µM (active), the Potency [4] was “inactive” and the Potency [3] was 11.3 µM (active).

S=C(NCCCc1cnc[nH]1)NCCCN(Cc1ccccc1)c1ccc(Br)cn1 was tested, and the Potency [1] was “inactive” and the Potency [4] was “inactive”.

In the case of O=S1(=O)Nc2c(ccc3cccnc23)-c2ccccc21, the Potency [1] is reported as 8.96 µM (active), the Potency [5] is reported as 12.7 µM (active) and the Potency [3] is reported as “inactive”.

In the case of COc1ccc2ccccc2c1CN(C)CC(=O)Nc1ccc(N2CCOCC2)cc1, the Potency [1] is reported as 11.3 µM (active), the Potency [5] is reported as 11.3 µM (active) and the Potency [3] is reported as 7.98 µM (active).

With Cc1ccc(-c2ccnc(N3CCC(C(N)=O)CC3)n2)cc1 the Potency [1] was 5.04 µM (active) and the Potency [4] was “inactive”.

In the case of Cc1ccnc(NC(=S)N2CCN(c3ccc(O)cc3)CC2)c1, the Potency [1] is reported as 12.7 µM (active) and the Potency [3] is reported as 7.98 µM (active).

In the case of Cc1csc(CNc2ncnc3cc(-c4ccc5c(c4)OCO5)ccc23)n1, the Potency [1] is reported as 7.94 µM (active), the Potency [4] is reported as “inactive” and the Potency [3] is reported as 11.3 µM (active).

In the case of CC(=O)Nc1ccc(OCc2cccc(-c3nc4ccccc4c(=O)n3Cc3ccco3)c2)cc1, the Potency [1] is reported as 15.8 µM (active), the Potency [5] is reported as 7.98 µM (active) and the Potency [4] is reported as “inactive”. For the same compound, the Potency [3] was 2.83 µM (active).

In the case of COc1ccc(-c2ccc(C)cc2)cc1CC(=O)N(C)C(C)c1ccco1 (centres undefined), the Potency [1] is reported as 2.01 µM (active), the Potency [5] is reported as 6.31 µM (active) and the Potency [3] is reported as 11.3 µM (active).

Cc1c(C(=O)OCC2CCCC2)[nH]c2c1C(=O)CC(c1ccco1)C2 (centres undefined) was tested, and the Potency [1] was 15.8 µM (active), the Potency [5] was 3.57 µM (active) and the Potency [4] was “inactive”. For the same compound, the Potency [3] was 1.13 µM (active).

O=C1Cc2cc(S(=O)(=O)N3CCN(c4ccc(Br)cc4)CC3)ccc2N1 was tested, and the Potency [1] was “inactive”, the Potency [5] was 20.6 µM (active) and the Potency [4] was “inactive”.

Oc1cc(-c2cccnc2)cc2cccnc12 was tested, and the Potency [1] was 4.49 µM (active), the Potency [5] was “inactive” and the Potency [4] was “inactive”.

Cc1c(C(=O)OC[C@H]2CCCO2)[nH]c2c1C(=O)CC(c1ccco1)C2 (some centres undefined) was tested, and the Potency [1] was 12.7 µM (active), the Potency [5] was 4 µM (active) and the Potency [4] was “inactive”. The Potency [3] was 1.42 µM (active).

In the case of CCC(=O)NC(c1cccs1)c1cc([N+](=O)[O-])c2cccnc2c1OC (centres undefined), the Potency [1] is reported as 3.57 µM (active), the Potency [5] is reported as 2.01 µM (active) and the Potency [3] is reported as 11.3 µM (active).

In the case of Nc1ccc(CNc2ccc([S+](=O)([O-])Nc3nccs3)cc2)c(O)c1, the Potency [1] is reported as 5.04 µM (active), the Potency [5] is reported as 17.9 µM (active) and the Potency [3] is reported as 3.18 µM (active).

For N#Cc1ccc(N2CCN(S(=O)(=O)c3ccc4c(c3)CC(=O)N4)CC2)cc1, the Potency [1] was 15.8 µM (active), the Potency [4] was “inactive” and the Potency [3] was “inactive”.

With Cc1cc(C)nc(NC(=S)N2CCN(c3cccc4cnccc34)CC2)c1 the Potency [1] was 20.1 µM (active), the Potency [5] was 8.96 µM (active) and the Potency [3] was 10.1 µM (active).

For CC(C)(C)C(=O)N1CCN(c2cccc(Nc3nn4c(=O)c5ccccc5nc4s3)c2)CC1, the Potency [1] was 28.3 µM (active), the Potency [5] was 25.2 µM (active) and the Potency [4] was “inactive”. For the same compound, the Potency [3] was 7.98 µM (active).

NC(=O)C1CCN(c2nc(-c3ccc(-c4ccccc4)cc3)cs2)CC1 was tested, and the Potency [1] was 28.3 µM (active), the Potency [5] was “inactive” and the Potency [4] was “inactive”. The Potency [3] was “inactive”.

CC(=O)Nc1sc2c(c1-c1nccs1)CCNC2 was tested, and the Potency [1] was “inactive”, the Potency [5] was “inactive” and the Potency [4] was “inactive”.

In the case of O=C(Nc1cccc(Cc2ccccc2)n1)c1ccc(-c2cccc([N+](=O)[O-])c2)o1, the Potency [1] is reported as 6.34 µM (active), the Potency [5] is reported as 7.98 µM (active) and the Potency [4] is reported as “inactive”. For the same compound, the Potency [3] was 5.65 µM (active).

For NC(=O)c1cccc(-c2cnc3c(O)ccc(C(=O)O)c3c2)c1, the Potency [1] was 11.3 µM (active), the Potency [5] was 4.49 µM (active) and the Potency [4] was “inactive”. For the same compound, the Potency [3] was 8.96 µM (active).

O=C(Cc1ccccc1)Nc1sc2c(c1C(=O)Nc1ccc(Cl)cc1)CCCC2 was tested, and the Potency [1] was “inactive”, the Potency [5] was 4 µM (active) and the Potency [4] was “inactive”. For the same compound, the Potency [3] was 11.3 µM (active).

With COC(=O)CCSC/C=C(\C)CCn1cc(CCc2ccc(-c3ccccc3)cc2)nn1 the Potency [1] was 8.96 µM (active), the Potency [4] was “inactive” and the Potency [3] was 4.49 µM (active).
